Screens (PubChem BioAssay)
Hits are enriched below; roughly 2.8% of the tested compounds scored in any of these assays.
KDM5B inhibitor: blocks human KDM5B histone demethylase activity. Potency, µM (titrated, usually from 57.7 µM), actives largely listed as inhibitors. Q9UGL1. KDM5B demethylase, FDH-coupled NADH fluorescence (FDH is formaldehyde dehydrogenase). hit rate 2.6% among 220,000. AID 1347165; active = well fitted inhibition curve with a large enough effect; inconclusive = small, poorly fitted or top-dose-only effect; inactive = no such curve, though single readings can be large or run the other way; note: potency is the fitted concentration of half-maximal effect; 0% is about no effect; nearly all actives have a fitted effect of over 70% in size
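qHTS format, multiple compound concentrations. Buffer 50 mM HEPES pH 7.5/0.01% Tween-20; 200 nM KDM5BΔAP final; 10 min compound preincubation; substrate-mix levels 12.5 µM peptide, 25 µM α-KG, 0.25 mM NAD⁺; 30 min RT; ΔRFU.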
IP6K1 inhibitor: IP6K1 kinase inhibition; Q92551; IP6K1 kinase, ADP-Glo luminescence, 2 h; stronger effect = lower value; activity change, % (series mostly up to about 58 µM); hit rate 0.81% among 140,000; in the data active = activity change below about -25%; note: % is set by controls: 0 for no effect and ±100 for the full control effect
Target sequence (Q92551 whole entry, looked up): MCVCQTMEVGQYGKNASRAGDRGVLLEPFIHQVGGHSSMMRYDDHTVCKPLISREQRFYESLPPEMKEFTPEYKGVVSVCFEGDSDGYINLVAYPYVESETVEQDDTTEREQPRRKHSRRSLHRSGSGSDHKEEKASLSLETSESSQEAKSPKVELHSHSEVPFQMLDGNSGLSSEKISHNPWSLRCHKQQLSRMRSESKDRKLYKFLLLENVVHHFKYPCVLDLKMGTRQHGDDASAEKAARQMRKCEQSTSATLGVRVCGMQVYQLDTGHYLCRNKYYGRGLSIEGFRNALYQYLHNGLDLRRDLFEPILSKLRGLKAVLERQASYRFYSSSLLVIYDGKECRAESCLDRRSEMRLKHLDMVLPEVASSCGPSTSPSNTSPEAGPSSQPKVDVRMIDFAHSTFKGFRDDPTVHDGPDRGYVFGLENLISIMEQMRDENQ
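ADP-Glo luminescence measures ADP made by human IP6K1 during a 2 h RT reaction with ATP/IP6 (mix at 1.3 mM/130 uM); top library doses 57.5 and 19.1 uM final.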
The depositor's hits bear a star.

Results for COc1cccc(-c2ccc3c(N)c(C(=O)Nc4cc(F)ccc4F)sc3n2)c1 ?
KDM5B inhibitor: inactive; IP6K1 inhibitor: 18

Results for O=C(N[C@H]1CCN2C(=O)N(c3cccc(C(F)(F)F)c3)C(=O)[C@@H]2C1)c1ccncc1 ?
KDM5B inhibitor: inactive; IP6K1 inhibitor: -4

Results for CN(Cc1ccccn1)c1ccc(-c2nc(Cc3ccc(F)cc3)no2)cn1 ?
KDM5B inhibitor: inconclusive; IP6K1 inhibitor: 1

How did O=C(c1ccncc1)N1CC[C@](O)(c2ccccc2)[C@H](N2CCCC2)C1 do in these assays?
KDM5B inhibitor: inconclusive; IP6K1 inhibitor: 6

How did COc1ccc(S(=O)(=O)NC[C@@H]2C=C(C)[C@H](CC(=O)N3CCN(c4ccccn4)CC3)C[C@H]2C(C)C)cc1 do in these assays?
KDM5B inhibitor: 28µM*; IP6K1 inhibitor: -4

What do the screens show for `Cc1ccc(C(=O)N[C@H]2CO[C@H]3[C@@H]2OC[C@@H]3Nc2nccc(-c3cccc(F)c3)n2)cc1`?
KDM5B inhibitor: inactive; IP6K1 inhibitor: -7

How did COc1cccc(-c2ccc(C(=O)NCCNC(=O)C3CC3)cc2)c1 do in these assays?
IP6K1 inhibitor: -11

How did Cc1cncc(NC(=O)CC2COc3ccc(C(=O)N(C)C)cc3N2C)c1 (stereo not drawn) do in these assays?
KDM5B inhibitor: inactive; IP6K1 inhibitor: 0

Results for O=C(O)Cc1c[nH]c2ccccc12 ?
KDM5B inhibitor: inactive

Results for CC(CNC(=O)Nc1ccc(C(F)(F)F)cc1)CN1CCN(C)CC1 (stereo not drawn) ?
KDM5B inhibitor: inactive

How did O=C1NCc2cc(-c3cc4c(ccn4Cc4ccncc4)c(N4CCOCC4)n3)ccc21 do in these assays?
KDM5B inhibitor: 32µM*; IP6K1 inhibitor: 23

Results for CC1(COc2ccccc2)COc2ccc(C(=O)NCCc3ccccn3)cc2N1 (stereo not drawn) ?
KDM5B inhibitor: 32µM*; IP6K1 inhibitor: 10

How did COc1ccc(S(=O)(=O)N(CC(=O)NCc2ccncc2)c2ccc(C)cc2)cc1Br do in these assays?
KDM5B inhibitor: inactive

Results for COc1ccc(C(CC(=O)N(C)Cc2cnc3ccccn23)c2ccccc2)cc1 (stereo not drawn) ?
KDM5B inhibitor: 32µM*; IP6K1 inhibitor: -3

How did COc1ccc(-c2cc3nc4c(c(=O)n3[nH]2)CN(C(=O)c2n[nH]c3c2CCCCCC3)CC4)cc1 do in these assays?
KDM5B inhibitor: inconclusive; IP6K1 inhibitor: 2

What do the screens show for `O=C(O)CCC(=O)OCCc1ccccc1`?
KDM5B inhibitor: inactive

What do the screens show for `CCC(=O)NCc1nnc2c(-c3nc(C(C)C)no3)cccn12`?
KDM5B inhibitor: inconclusive; IP6K1 inhibitor: 4

How did N#C/C(=C\c1cccc(OCCOc2ccccc2)c1)c1nc2ccccc2[nH]1 do in these assays?
KDM5B inhibitor: inactive

What do the screens show for `CCOc1ccccc1N1CCN(S(=O)(=O)c2cnn(CC)c2)CC1`?
KDM5B inhibitor: inactive

How did Cc1cc(-c2cc3c(cn2)CN(CC2CCOCC2)CCN3)ccn1 do in these assays?
KDM5B inhibitor: 35µM*; IP6K1 inhibitor: -1

What do the screens show for `Cn1c(CNC(=O)c2ccc3nccn3c2)nc2cc(C(F)(F)F)ccc21`?
KDM5B inhibitor: 20µM*; IP6K1 inhibitor: 0

How did CCCCNC(=O)c1cccc2c1CCN2S(=O)(=O)c1ccc(C)cc1 do in these assays?
KDM5B inhibitor: inactive; IP6K1 inhibitor: -2

What do the screens show for `O=C1[C@H]2CC[C@H](CN(Cc3ccc(-n4ccnc4)cc3)C2)N1CC1CCC1`?
KDM5B inhibitor: 20µM*; IP6K1 inhibitor: 3

How did Cc1cn2nc(C(=O)N3CCC(NC(=O)c4cccc(C#N)c4)CC3)cc2c(=O)[nH]1 do in these assays?
KDM5B inhibitor: inconclusive; IP6K1 inhibitor: -1

Results for O=C(NC1CC1)c1nc(-c2ccc(Cl)cc2Cl)c2ccccn12 ?
KDM5B inhibitor: 28µM*; IP6K1 inhibitor: 2

What do the screens show for `Cc1nc2ncccn2c1C(=O)N1C[C@H]2C(=O)NC[C@@]2(C(=O)O)C1`?
KDM5B inhibitor: 28µM*; IP6K1 inhibitor: -1

How did COc1ccc(CN2CCCC3(C2)CN(C)C(=O)O3)cc1C(=O)O (stereo not drawn) do in these assays?
KDM5B inhibitor: inactive; IP6K1 inhibitor: 21

Results for FC(F)(F)c1ccc(N2C3CCC2CN(Cc2ccccc2)C3)cc1 ?
KDM5B inhibitor: inactive; IP6K1 inhibitor: 2

How did COc1ccc(-c2cnc3n[nH]c(-c4ccc(F)cc4C)c3n2)cn1 do in these assays?
KDM5B inhibitor: 28µM*; IP6K1 inhibitor: 9

What do the screens show for `CC(C)S(=O)(=O)NCC1Cn2cccc2CN1Cc1ccccc1` (stereo not drawn)?
KDM5B inhibitor: inconclusive; IP6K1 inhibitor: -11

How did Cc1cccc(-c2noc(CCCC(=O)NCc3ccco3)n2)c1 do in these assays?
KDM5B inhibitor: inactive; IP6K1 inhibitor: 26

Results for CCOCCCNC(=O)NCC1Cn2cccc2CN1Cc1ccccc1 (stereo not drawn) ?
KDM5B inhibitor: 28µM*; IP6K1 inhibitor: -11

What do the screens show for `Cc1cc(C)cc(NS(=O)(=O)c2ccc3[nH]cc(C(=O)NCc4ccccc4Cl)c(=O)c3c2)c1`?
KDM5B inhibitor: inactive; IP6K1 inhibitor: -18

What do the screens show for `Cc1ccc(-c2nc(NC(=O)c3cc(C)on3)sc2C)c(C)c1`?
KDM5B inhibitor: inactive

Results for CS(=O)(=O)c1ccc(OC[C@H]2C[C@@H](NC(=O)C3CCOCC3)[C@H](O)[C@@H]2O)cc1 ?
KDM5B inhibitor: 32µM*; IP6K1 inhibitor: 17

What do the screens show for `Cc1ccc2oc(C(=O)NCc3ccncc3)cc(=O)c2c1`?
KDM5B inhibitor: inactive

What do the screens show for `Cc1ccc(Cn2cc(-c3ccncc3)cc2C(=O)NC2CC2)cc1`?
KDM5B inhibitor: inactive; IP6K1 inhibitor: 6

How did NCCCC(=O)N1CCCC(N2CCN(Cc3ccc4c(c3)OCO4)CC2)C1 (stereo not drawn) do in these assays?
KDM5B inhibitor: inactive; IP6K1 inhibitor: 0

Results for O=C(Cc1c[nH]c2ncc(-c3ccccc3)cc12)NCc1ccncc1 ?
KDM5B inhibitor: 28µM*; IP6K1 inhibitor: -15

What do the screens show for `COc1ccc(CCNC(=O)Cn2ccn3nc(-c4ccccc4)c(CO)c3c2=O)cc1OC`?
KDM5B inhibitor: inconclusive; IP6K1 inhibitor: 9

Results for COC(=O)CNC(=O)c1cc(C(C)(C)C)nc2c1cnn2C ?
KDM5B inhibitor: 89µM*; IP6K1 inhibitor: -1

Results for O=C(NCCc1csc(-c2ccncc2)n1)C1CNCCO1 (stereo not drawn) ?
KDM5B inhibitor: 28µM*; IP6K1 inhibitor: 8

How did O=[S+]1([O-])c2cccnc2OC(Cn2cccc2)CN1CCc1ccccc1 (stereo not drawn) do in these assays?
IP6K1 inhibitor: -13

How did O=C(Nc1ccc(Cl)cc1)c1ccc2c(c1)n(Cc1ccccc1)c(=O)c1ccnn12 do in these assays?
KDM5B inhibitor: 20µM*; IP6K1 inhibitor: -6

What do the screens show for `O=C(Cn1ccc2ccc(OCc3ccccc3)cc21)NC1CC1`?
KDM5B inhibitor: inactive

How did CC1=C[C@@H](CNC(=O)c2ccccc2)[C@H](C(C)C)C[C@H]1Cc1nnc(-c2cncn2C)o1 do in these assays?
KDM5B inhibitor: inactive; IP6K1 inhibitor: 12

What do the screens show for `CCOc1cc(Br)cc2cc(C(=O)NCc3ccccc3)c(=O)oc12`?
KDM5B inhibitor: inactive

Results for COC[C@@H]1CN(c2cnccn2)C[C@H]1C(=O)NCc1c(C)n[nH]c1C ?
KDM5B inhibitor: 20µM*; IP6K1 inhibitor: 13
